Among all 52,000 compounds or so, about 4,300 (8.3%) were called active. The sample holds actives, similar compounds and a random draw of the others, so the mix is not that of the screen. Cut-off read from the data, not from the text of the source: active = survival mostly below about 52% (no sharp cut-off); inactive = mostly above about 56%.

The subject of the assay is DeltatarO mutant. The assay is described as follows: growth inhibition of S. aureus wild type versus tarO mutant, primary screen, teichoic acid synthesis inhibitors, RN4220, OD600 (AID 463173). The settings on record: OD600, 18 h, stronger effect = lower value, screened at 18.75 µg/mL (by protocol).
With `Cc1nc2cc(-c3ccccc3)nn2c(C)c1CCC(=O)Nc1ccc(F)cc1F`, the survival is 61% (inactive).

On to `COc1ccccc1NC(=O)CCCOc1cc(=O)n(C)c2ccccc12`, for which the survival was 114% (inactive).

On to `Cc1nn(-c2nc(-c3ccc(F)cc3)cc(C(F)(F)F)n2)c(C)c1Cl`, for which the survival is 5% (active).

Turning to `COC(=O)C1=NNC2(c3ccc(C)cc3)C(=O)N(c3ccc(C)cc3)C(=O)C12` (stereo not drawn), the survival is 107% (inactive).

For `CCOC(=O)c1cnc2c(ccc3ccccc32)c1Nc1ccccc1OC`, the survival was 28% (active).

Consider `CCCN(CCC)CCCNC(=O)C1CCN(c2nc3ccc(CC)cc3s2)CC1`, for which the survival is 54% (inactive).

For `CC(CNC(=O)c1ccc2nc(Cc3ccccc3)oc2c1)c1ccccc1` (stereo not drawn), the survival was 70% (inactive).

Consider `CN(C)c1cc2c(cc1NC(=O)c1ccc(F)cc1)n(C)c(=O)n2C`, for which the survival is 104% (inactive).

On to `CCC1(CC)Cc2ccccc2-c2nc(NN)n(Cc3ccccc3)c(=O)c21`, for which the survival is 48% (active).

In the case of `CCOC(=O)c1cc2c(=O)n3ccccc3nc2n(C)c1=NC(=O)c1c(-c2ccccc2Cl)noc1C`, the survival is 141% (inactive).

For `CCOC(=O)c1c(NC(=O)COc2ccccc2Br)sc2c1CCCCC2`, the survival was 40% (active).

As for `CN(C)c1ccc(-c2nc(-c3ccco3)no2)cc1[N+](=O)[O-]`, the survival is 52% (inactive).

As to `COc1ccc(-c2nc3ccccc3o2)cc1NC(=O)Cc1ccc(Cl)cc1`, the survival was 54% (inactive).

As for `CCOc1ccc(NC(=O)CN(c2ccccc2OCC)S(=O)(=O)c2ccccc2)cc1`, the survival is 48% (inactive).

On to `CCn1c(=O)c2cc(C(=O)N3CCN(c4cccc(OC)c4)CC3)sc2c2ccccc21`, for which the survival is 53% (active).

For `O=C(NC1CCCC1)C(c1ccccc1)N(CC1CCCO1)C(=O)Cn1nnc2ccccc21` (stereo not drawn), the survival was 89% (inactive).

Turning to `Cc1ccccc1CN1C(=O)c2ccccc2S(=O)(=O)c2ccc(C(=O)OCC3CCCO3)cc21` (stereo not drawn), the survival was 71% (inactive).

As to `Cc1ccc(N2C(=O)c3[nH]nc(-c4ccc(Cl)cc4)c3C2c2ccc(F)cc2)cc1` (stereo not drawn), the survival is 44% (active).

As to `CCN1CCN(C(c2ccccc2Cl)c2sc3nc(-c4ccco4)nn3c2O)CC1` (stereo not drawn), the survival is 92% (inactive).

For `O=c1[nH]cnc2nc3c4ccccc4c4ccccc4c3nc12`, the survival is 74% (inactive).

For the compound `Cc1cccc(-c2noc(-c3ccccc3OCC(=O)Nc3ccccc3[N+](=O)[O-])n2)c1`, the survival was 94% (inactive).

As to `CCOc1cc(CNCCSc2nnnn2-c2ccccc2)ccc1OC`, the survival was 60% (inactive).

Consider `COc1cc(-c2nnc(SCC(=O)Nc3cccc(C#N)c3)o2)cc(OC)c1OC`, for which the survival is 110% (inactive).

Turning to `COc1ccc(C2C(=O)N(C3CCC(C)CC3)CC(=O)N2C2CCCCC2)cc1OC` (stereo not drawn), the survival is 76% (inactive).

As for `CCn1c(=O)c2cc(C(=O)NCc3cc(OC)ccc3OC)sc2c2ccccc21`, the survival was 54% (active).

As for `Cc1cc(Nc2cccc(C(F)(F)F)c2)nc2ccc(NC(=O)Cc3ccc(Cl)cc3)cc12`, the survival was 101% (inactive).

As to `O=C(CCc1ccccc1)NCc1nc2cccnc2n1Cc1ccc(F)cc1`, the survival was -4% (active).

In the case of `CCOc1ccc(C(=O)Nc2ccc3oc(-c4ccc(Br)cc4)nc3c2)cc1`, the survival was 68% (inactive).

Turning to `O=C(CCC(=O)N1CC2CCCN2c2ccccc21)NCc1ccccc1F` (stereo not drawn), the survival was 131% (inactive).

Consider `CCN1C(=O)C2C(c3ccc(OC)cc3)NC(CC)(C(=O)OC)C2C1=O` (stereo not drawn), for which the survival was 56% (inactive).

Consider `COc1ccc(CNC(=O)CCCN2C(=O)CCn3nc(-c4cn(C)c5ccccc45)cc32)cc1`, for which the survival is 88% (inactive).

With `CCc1cc(C(=O)Nc2sc(C)c(CC)c2C#N)no1`, the survival was 35% (active).

In the case of `COc1ccc(S(=O)(=O)N2CCN(c3cccc(C)c3C)CC2)c2ccccc12`, the survival was 152% (inactive).

For the compound `CCN(C(=O)CSc1nc2ccccc2n1CC(=O)Nc1ccccc1C)c1ccccc1`, the survival was -5% (active).

Consider `CC(=O)c1ccc(NC(=O)/C=C/c2ccc(C)o2)cc1`, for which the survival was 48% (inactive).

For `COc1ccc2sc(N(Cc3cccnc3)C(=O)c3cccs3)nc2c1`, the survival was 76% (inactive).

For the compound `COc1ccc(N2CCN(S(=O)(=O)CCNC(=O)c3ccc(OC(C)C)cc3)CC2)cc1`, the survival is 78% (inactive).

For `Cc1ccccc1C(=O)NC1CCN(Cc2nnnn2C2CCCC2)CC1`, the survival was 101% (inactive).

Turning to `COc1ccccc1NC(=O)NC1(C(=O)N2CCCCC2)CCCCC1`, the survival was 85% (inactive).

In the case of `COc1cc2c(cc1NC(=O)C(C)Oc1ccccc1)oc1ccccc12` (stereo not drawn), the survival was -1% (active).

As to `CCC1CCCCN1C(=O)Cn1c(=O)n(CCCCCC(=O)NCc2ccccc2)c(=O)c2sccc21` (stereo not drawn), the survival was 69% (inactive).

Consider `O=C(Nc1c(C(=O)N2CCN(c3ccccc3)CC2)oc2ccccc12)c1ccco1`, for which the survival was 37% (active).

Turning to `CCCCN(C)C(=O)Cn1ncc2c([nH]c3ccc(C)cc32)c1=O`, the survival is 70% (inactive).

Turning to `CSc1cccc(NC(=O)Cn2c(=O)n(Cc3ccccc3)c(=O)c3sc4ccccc4c32)c1`, the survival was 91% (inactive).

Regarding `COc1ccc(C(=O)/C=C/c2cn(CC(O)CN(CC(C)C)CC(C)C)c3ccccc23)cc1OC` (stereo not drawn), the survival is 91% (inactive).

For `Cc1ccc(NC(=O)COc2ccc(-c3nn(C)c(=O)c4ccccc34)cc2)cc1`, the survival was 48% (inactive).

With `CCOCCCNC(=O)Cn1ncc2c([nH]c3ccc(C)cc32)c1=O`, the survival is 83% (inactive).

Regarding `COc1ccc(-c2nc3cccc(C)n3c2NC(C)(C)C)cc1O`, the survival is 109% (inactive).

As to `COc1ccc(NS(=O)(=O)c2cc3[nH]c(=O)c(=O)[nH]c3cc2C)cc1Cl`, the survival is 94% (inactive).

On to `COc1ccc(-n2nc3c(N4CCC(C(=O)NCCc5ccccc5)CC4)nnc(C)c3c2C)cc1`, for which the survival is 85% (inactive).

For `Cc1ccc(NCc2nnc(SCC(=O)N3CCOCC3)o2)c(C)c1`, the survival was 74% (inactive).

Consider `Cc1ccc(C)c(N2CCN(C(=O)Cn3cnc4onc(-c5ccc(F)cc5)c4c3=O)CC2)c1`, for which the survival was 83% (inactive).

As to `COc1ccc(NCc2cccn2-c2nnc(N3CCOCC3)s2)c(OC)c1`, the survival was 78% (inactive).

Take `CSc1nn(Cc2ccc(F)cc2)c(N(C(C)=O)C(C)=O)c1S(=O)(=O)c1ccccc1`: the survival was 74% (inactive).

With `CCC(C)S(=O)(=O)c1oc(-c2cccs2)nc1S(=O)(=O)c1ccccc1` (stereo not drawn), the survival was 53% (inactive).

In the case of `Cc1ccccc1S(=O)(=O)Cc1ccc(C(=O)NCc2ccccc2Cl)o1`, the survival was 56% (inactive).

As for `Cc1ccc(NC(=O)COc2ccc(-c3nn(C)c(=O)c4ccccc34)cc2)c(C)c1`, the survival is 73% (inactive).

On to `O=C(CN1C(=O)COc2ccc(S(=O)(=O)N3CCCCCC3)cc21)N1CCN(c2ccc(F)cc2)CC1`, for which the survival was 67% (inactive).

Values taken from PubChem BioAssay AID463173 (ICCB-Longwood Screening Facility, Harvard Medical School, 2010).
